# Test results: PubChem BioAssay
# Values joined by “and” are separate entries in the source; they are usually repeats but may differ in a detail not shown here. Identical values can stand only once. Inconclusive results are not listed. For part of these data: Measured potencies and affinities stand elsewhere. Active and inactive are the calls of the source.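 The calls were made as follows, unless noted: active = compounds whose cell count with miR-34 switched on is under 0.7 times the count with it off; inactive = the rest.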
# Tests used:
# [1] = compounds altering circadian rhythm period length – cell-based, LOPAC library, luminescence reporter (AID 2774; call rule not given here;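 also: values are relative to mean of DMSO wells on each plate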); conditions: circadian reporter cells, at 7 µM, actives lie on both sides
# [2] = test system: Hepatitis C virus NS3 helicase; assay: blockers of NS3h binding to ssDNA – biochemical, fluorescence polarization, LOPAC1280 library, primary screen (AID 687035; in the data active = inhibition above about 37%); conditions: Purified HCV NS3 helicase, Cy5-dT15 ssDNA binding fluorescence polarization; stronger effect = higher value; concentration not given here
# [3] = compounds altering Cy5-DNA-NS3h complex signal – biochemical, LOPAC1280, artefact control for HCV NS3 helicase inhibitor project (AID 687037; call rule not given here); conditions: Cy5-DNA-NS3h complex fluorescence interference counterscreen
# [4] = viability loss with induced miR-34 in A549 – imaging, A549 dox-inducible miR-34, nuclei and caspase counts, primary screen (AID 1347080); conditions: A549 miR-34 inducible, Hoechst nuclei count, 48 h
# [5] = blockers of cellular phospholipid synthesis – cell-based, LOPAC library, screen 4, primary screen (AID 1347384; call rule not given here); conditions: animal cells, phospholipid biosynthesis inhibition screen; at 10 µM
# [6] = MELAS cybrid and Rieske KO viability enhancers – cell-based, MELAS cybrids, Rieske KO mouse fibroblasts, CellTiter-Glo, primary screen (AID 1508586;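 active = mean z-score across replicates of 1.96 or higher in either the MELAS or the Rieske mutant cell line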;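 also: z relative to plate mean and SD of compound and empty wells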); conditions: low glucose
# [7] = galactose survival enhancers in mitochondrial complex I cybrids – cell-based, galactose medium, ATP luminescence, primary screen (AID 1645843;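 active = z-score of at least 1.8 in each of two replicates, scored against plate mean and spread of sample wells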;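 also: positive z means more ATP and so rescue of galactose-driven cybrid death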); conditions: complex I mutant cybrid cells, 72 h, stronger effect = higher value
# [8] = P. berghei load reduction in hepatocytes – cell-based, HepG2, luciferase luminescence, HepG2 viability, primary screen (AID 624349; in the data active = parasite load remaining mostly below about 12%, no sharp cut-off; inactive = mostly above about 10%;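 also: 100% = mean of DMSO negative control wells on the same plate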); conditions: P. berghei liver stage in HepG2, luciferase luminescence, concentration not given here; parasite load remaining: stronger effect = lower value; viability: measured here: HepG2 viability without parasites
# [9] = biological target: Mitogen-activated protein kinase 7 (Homo sapiens) (UniProt Q13164); assay: Gal4-ERK5 driven luciferase induction – cell-based, HTS, primary screen (AID 1508626;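 active = luciferase signal above three times the same-plate solvent-only control wells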;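 also: luciferase driven by Gal4-ERK5 fusion binding five Gal4 sites before minimal TATA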); conditions: HeLa Gal4-ERK5 transactivation, 18 h, at 5 µM, stronger effect = higher value
# [10] = compounds altering viability of human ES cells (AID 493140; call rule not given here;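 also: cells exposed to compounds for four days before counting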); conditions: human embryonic stem cell survival screen; stronger effect = higher value
# [11] = biological target: NAD(+) hydrolase SARM1 (Homo sapiens) (UniProt Q6SZW1); assay: blocking NAD cleavage by SARM1 SAM-TIR – cell lysate, NAD-Glo luminescence (AID 1508614;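 active = compound whose remaining NAD level is above about 45 nM, limit read from the data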;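 also: higher remaining NAD means stronger inhibition of SARM1 NADase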); conditions: SAM-TIR HEK293T lysate NADase, at 1 µM, stronger effect = higher value
# [12] = biological target: ATP-dependent translocase ABCB1 (Homo sapiens) (UniProt P08183); assay: P-glycoprotein substrate transport blockade – cell-based (AID 377; in the data active = fluorescence slope change above about 50%); conditions: MDR1-expressing cells, fluorescent substrate accumulation slope; stronger effect = higher value; concentration not given here
# [13] = blockers of polyQ-driven CASP3 activation – cell-based (AID 1583); conditions: polyglutamine-induced caspase-3 activation, cell assay; stronger effect = higher value;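 tested at 10 µM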
# [14] = yeast 75Q aggregation reduction – 75Q-TubU reporter (AID 1593); conditions: Yeast 75Q polyglutamine aggregation reporter
# [15] = restoration of touch response, mutant HTT neurons – whole organism, C. elegans mechanosensory neurons, N-terminal huntingtin (AID 1599); conditions: C. elegans polyQ-huntingtin mechanosensory neurons, stronger effect = higher value
# [16] = blockers of cytochrome c efflux from mitochondria – biochemical, purified mitochondria (AID 1603); conditions: stronger effect = lower value;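 also: mouse liver mitochondria challenged with calcium chloride; signal normalized to the plate average as 100%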
# [17] = polyglutamine aggregate formation blockers (AID 1604); conditions: polyglutamine-induced protein aggregation inhibition assay; stronger effect = higher value; tested at 2.5 µM
# [18] = glutamate transport activators, MN-1 cells, MN-1 cell line (AID 1612); conditions: MN-1 motor neuron cells, stronger effect = higher value;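 also: tested at 1 µM final; 0% = mean of DMSO vehicle wells on each plate; positive means more glutamate uptake than control and negative means less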
# [19] = GFP-Q80 aggregate reduction, neuronal-like cells, cell-based, NGF-treated PC12, GFPQ80 (AID 1614); conditions: PC12 NGF-treated GFP-polyQ80 inclusion reduction;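 also: lower means fewer inclusions and 0 means no inclusions at all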
# [20] = 75Q-TubH aggregate inhibition, S. cerevisiae, yeast (AID 1616); conditions: S. cerevisiae 75Q-TubH polyglutamine aggregation suppression; stronger effect = higher value
# [21] = stronger effect = lower value, cell number ratio, induced over uninduced
# [22] = measured here: relative caspase fold change +Dox/-Dox
# [23] = measured here: total cells with miR-34 induction, stronger effect = lower value
# [24] = measured here: total cells without miR-34 induction
# [25] = MELAS cybrid survival, CellTiter-Glo 48 h, stronger effect = higher value
# [26] = Rieske KO mouse fibroblast survival, CellTiter-Glo 72 h
# Sequence of Mitogen-activated protein kinase 7 (Homo sapiens) (Q13164 whole entry, looked up, the tested form may be a part): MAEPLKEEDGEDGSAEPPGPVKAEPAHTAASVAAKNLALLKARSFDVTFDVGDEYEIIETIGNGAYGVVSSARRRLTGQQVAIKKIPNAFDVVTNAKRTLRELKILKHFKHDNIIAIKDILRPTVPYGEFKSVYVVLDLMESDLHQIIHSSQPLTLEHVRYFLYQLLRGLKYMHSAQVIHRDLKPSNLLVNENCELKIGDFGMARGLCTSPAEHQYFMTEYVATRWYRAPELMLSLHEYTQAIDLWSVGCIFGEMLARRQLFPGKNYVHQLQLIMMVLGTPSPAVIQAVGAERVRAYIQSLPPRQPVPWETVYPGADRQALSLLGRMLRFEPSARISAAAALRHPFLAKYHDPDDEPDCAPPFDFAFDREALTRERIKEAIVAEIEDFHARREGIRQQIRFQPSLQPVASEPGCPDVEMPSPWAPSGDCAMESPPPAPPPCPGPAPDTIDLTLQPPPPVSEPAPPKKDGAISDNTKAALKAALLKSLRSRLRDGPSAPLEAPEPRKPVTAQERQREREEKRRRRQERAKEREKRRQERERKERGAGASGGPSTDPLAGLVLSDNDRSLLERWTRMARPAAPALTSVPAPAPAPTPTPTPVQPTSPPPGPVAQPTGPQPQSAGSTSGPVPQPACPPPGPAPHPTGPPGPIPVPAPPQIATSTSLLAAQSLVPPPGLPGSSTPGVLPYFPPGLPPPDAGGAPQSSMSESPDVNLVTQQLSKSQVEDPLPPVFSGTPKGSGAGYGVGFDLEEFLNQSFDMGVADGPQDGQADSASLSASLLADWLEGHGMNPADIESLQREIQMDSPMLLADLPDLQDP
# Sequence of NAD(+) hydrolase SARM1 (Homo sapiens) (Q6SZW1 whole entry, looked up): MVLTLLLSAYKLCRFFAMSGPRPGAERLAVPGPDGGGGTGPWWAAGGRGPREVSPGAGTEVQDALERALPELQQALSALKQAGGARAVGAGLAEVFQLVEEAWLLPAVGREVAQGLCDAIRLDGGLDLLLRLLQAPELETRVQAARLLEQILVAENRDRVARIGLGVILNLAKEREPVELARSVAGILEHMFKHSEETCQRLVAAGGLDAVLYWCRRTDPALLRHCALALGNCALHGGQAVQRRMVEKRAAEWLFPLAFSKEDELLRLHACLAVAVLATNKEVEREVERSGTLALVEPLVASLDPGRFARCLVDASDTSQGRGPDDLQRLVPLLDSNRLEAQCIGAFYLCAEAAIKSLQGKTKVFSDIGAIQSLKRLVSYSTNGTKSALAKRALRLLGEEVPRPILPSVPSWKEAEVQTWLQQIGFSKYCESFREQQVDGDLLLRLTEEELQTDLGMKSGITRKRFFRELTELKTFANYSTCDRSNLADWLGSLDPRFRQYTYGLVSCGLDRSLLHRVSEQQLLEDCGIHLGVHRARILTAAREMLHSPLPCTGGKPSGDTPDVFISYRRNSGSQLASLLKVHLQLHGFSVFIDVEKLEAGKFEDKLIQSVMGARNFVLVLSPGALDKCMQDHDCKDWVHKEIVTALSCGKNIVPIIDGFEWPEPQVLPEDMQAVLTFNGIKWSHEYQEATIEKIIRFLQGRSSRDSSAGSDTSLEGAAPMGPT
# Sequence of ATP-dependent translocase ABCB1 (Homo sapiens) (P08183 whole entry, looked up): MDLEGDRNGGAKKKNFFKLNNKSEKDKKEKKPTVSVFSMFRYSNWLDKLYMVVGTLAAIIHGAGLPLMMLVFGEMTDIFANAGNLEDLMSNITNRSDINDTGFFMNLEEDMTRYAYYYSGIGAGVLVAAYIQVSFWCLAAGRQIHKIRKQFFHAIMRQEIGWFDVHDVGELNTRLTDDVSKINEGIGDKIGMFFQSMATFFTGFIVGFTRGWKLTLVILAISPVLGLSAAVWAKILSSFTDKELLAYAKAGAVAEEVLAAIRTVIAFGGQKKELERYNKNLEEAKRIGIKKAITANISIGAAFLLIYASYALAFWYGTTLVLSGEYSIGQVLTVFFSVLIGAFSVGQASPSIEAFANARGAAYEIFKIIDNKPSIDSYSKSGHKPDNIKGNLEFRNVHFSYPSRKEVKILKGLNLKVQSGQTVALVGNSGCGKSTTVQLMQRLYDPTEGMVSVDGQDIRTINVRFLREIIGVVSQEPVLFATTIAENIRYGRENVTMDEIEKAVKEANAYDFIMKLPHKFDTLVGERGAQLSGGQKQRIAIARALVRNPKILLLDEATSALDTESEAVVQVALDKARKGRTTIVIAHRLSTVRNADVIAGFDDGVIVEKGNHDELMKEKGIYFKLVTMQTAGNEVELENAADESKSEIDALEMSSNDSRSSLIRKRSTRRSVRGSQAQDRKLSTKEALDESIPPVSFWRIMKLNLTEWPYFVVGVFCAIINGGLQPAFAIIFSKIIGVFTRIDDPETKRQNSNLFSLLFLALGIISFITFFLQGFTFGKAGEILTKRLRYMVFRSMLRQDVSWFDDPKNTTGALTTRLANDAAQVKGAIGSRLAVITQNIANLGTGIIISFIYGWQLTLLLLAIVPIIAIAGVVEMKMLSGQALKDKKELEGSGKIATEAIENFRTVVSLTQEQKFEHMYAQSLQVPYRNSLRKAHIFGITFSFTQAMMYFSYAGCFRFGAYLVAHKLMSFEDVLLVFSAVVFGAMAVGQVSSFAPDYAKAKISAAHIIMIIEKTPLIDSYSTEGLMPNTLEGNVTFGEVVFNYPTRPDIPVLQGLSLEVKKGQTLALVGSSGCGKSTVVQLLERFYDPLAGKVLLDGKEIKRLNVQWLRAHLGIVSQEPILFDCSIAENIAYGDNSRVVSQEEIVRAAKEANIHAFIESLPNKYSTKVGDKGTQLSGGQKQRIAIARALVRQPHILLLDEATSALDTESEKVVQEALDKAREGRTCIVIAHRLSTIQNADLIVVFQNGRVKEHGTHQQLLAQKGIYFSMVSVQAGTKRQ
smiles,measurement,setting,value
CCC(CO)Nc1nc(NCc2ccccc2)c2ncn(C(C)C)c2n1 (configuration not stated),period change,[1],1.22 h (active)
same,inhibition,[2],0% (inactive)
same,fluorescence ratio (interference),[3],1 (inactive)
same,fold change,[4]; [21],1.36 (inactive) and 0.915 (inactive)
same,fold change,[4]; [22],0.998 and 1.15
same,cell count,[4]; [23],1560 and 4690
same,cell count,[4]; [24],1150 and 5130
same,outcome,[5],inactive
same,z-score,[6]; [25],-0.381 (inactive)
same,z-score,[6]; [26],0.0764
same,z-score,[7],-0.51 (inactive)
CNC(=O)[C@H]1O[C@@H](n2cnc3c(NCc4cccc(I)c4)ncnc32)C(O)[C@H]1O (some centres not stated),period change,[1],-0.015 h (inactive)
same,inhibition,[2],-2% (inactive)
same,fluorescence ratio (interference),[3],0.9 (inactive)
same,fold change,[4]; [21],1.05 (inactive) and 1.03 (inactive)
same,fold change,[4]; [22],0.68 and 1.21
same,cell count,[4]; [23],10000 and 5680
same,cell count,[4]; [24],9560 and 5540
same,outcome,[5],inactive
same,z-score,[7],2.43 (active)
N[C@@H](Cn1ccc(=O)c(O)c1)C(=O)O,parasite load remaining,[8],61.9% (inactive)
same,viability,[8],117%
same,inhibition,[2],-3% (inactive)
same,fluorescence ratio (interference),[3],1 (inactive)
same,fold change,[4]; [21],1.03 (inactive) and 0.872 (inactive)
same,fold change,[4]; [22],1.54 and 1.46
same,cell count,[4]; [23],10200 and 9120
same,cell count,[4]; [24],9910 and 10400
same,outcome,[5],inactive
same,luciferase signal,[9],68 AU (inactive)
same,z-score,[7],0.455 (inactive)
CCCNC1CCc2nc(N)sc2C1 (configuration not stated),fold change,[4]; [21],0.968 (inactive) and 0.933 (inactive) and 0.946 (inactive)
same,fold change,[4]; [22],2.07 and 1.64 and 3.69
same,cell count,[4]; [23],9570 and 9980 and 9760
same,cell count,[4]; [24],9890 and 10700 and 10300
same,z-score,[6]; [25],-0.192 (inactive)
same,z-score,[6]; [26],0.744
same,z-score,[7],1.44 (inactive) and 0.095 (inactive)
NC(=O)c1cc[n+](CC2=C(C(=O)O)N3C(=O)[C@@H](NC(=O)[C@@H](c4ccccc4)S(=O)(=O)[O-])[C@H]3SC2)cc1,period change,[1],-0.015 h (inactive)
same,survival,[10],7.17 (inactive)
same,parasite load remaining,[8],79.7% (inactive)
same,viability,[8],103%
same,inhibition,[2],4% (inactive)
same,fluorescence ratio (interference),[3],1 (inactive)
same,fold change,[4]; [21],1.02 (inactive) and 0.887 (inactive)
same,fold change,[4]; [22],2.31 and 1.36
same,cell count,[4]; [23],10400 and 9300
same,cell count,[4]; [24],10200 and 10500
same,z-score,[6]; [25],0.659 (inactive)
same,z-score,[6]; [26],-0.267
same,remaining NAD,[11],10 nM (inactive)
same,luciferase signal,[9],36 AU (inactive)
same,z-score,[7],-0.05 (inactive)
CN(C)S(=O)(=O)c1ccc2c(c1)/C(=C/c1cc3c([nH]1)CCCC3)C(=O)N2,period change,[1],-0.01 h (inactive)
same,parasite load remaining,[8],43.1% (inactive)
same,viability,[8],152%
same,inhibition,[2],-2% (inactive)
same,fluorescence ratio (interference),[3],1 (inactive)
same,fold change,[4]; [21],0.998 (inactive) and 0.964 (inactive)
same,fold change,[4]; [22],1 and 1.24
same,cell count,[4]; [23],3800 and 4420
same,cell count,[4]; [24],3810 and 4590
same,outcome,[5],active
same,z-score,[7],1 (inactive)
CCN(CC)CCOc1ccc(/C(=C(/Cl)c2ccccc2)c2ccccc2)cc1,fluorescence slope change,[12],69.8% (active)
same,survival,[10],1.25 (inactive)
same,parasite load remaining,[8],5.86% (inactive) and 13.7% (inactive) and 1.37% (inactive)
same,viability,[8],83.4% and 76% and 71%
same,fold change,[4]; [21],0.802 (inactive) and 0.892 (inactive)
same,fold change,[4]; [22],1.39 and 1.34
same,cell count,[4]; [23],7010 and 7690
same,cell count,[4]; [24],8740 and 8620
same,z-score,[6]; [25],-1.93 (inactive) and -1.91 (inactive)
same,z-score,[6]; [26],-0.316 and -1.39
same,z-score,[7],-2.19 (inactive)
CC[C@H](C)[C@H]1O[C@]2(CC[C@@H]1C)C[C@@H]1C[C@@H](C/C=C(\C)[C@@H](O[C@H]3C[C@H](OC)[C@@H](O[C@H]4C[C@H](OC)[C@@H](O)[C@H](C)O4)[C@H](C)O3)[C@@H](C)/C=C/C=C3\CO[C@@H]4[C@H](O)C(C)=C[C@@H](C(=O)O1)[C@]34O)O2,parasite load remaining,[8],26.5% (inactive) and 28.8% (inactive)
same,viability,[8],44.6% and 96.5%
same,fold change,[4]; [21],0.862 (inactive) and 0.935 (inactive)
same,fold change,[4]; [22],0.479 and 1.24
same,cell count,[4]; [23],6180 and 7180
same,cell count,[4]; [24],7170 and 7680
same,z-score,[6]; [25],-1.97 (inactive) and -0.0039 (inactive)
same,z-score,[6]; [26],0.878 and -0.186
same,remaining NAD,[11],10 nM (inactive)
same,luciferase signal,[9],44 AU (inactive)
same,z-score,[7],-1.77 (inactive)
CCC1(c2ccccc2)NC(=O)N(C)C1=O (configuration not stated),inhibition,[13],6.58%
same,score,[14],1.42
same,rescue above control,[15],11.8
same,cytochrome c release ratio,[16],0.46
same,inhibition of aggregation,[17],79.3%
same,glutamate uptake change,[18],-9.05%
same,inclusion score,[19],2
same,aggregation suppression score,[20],1.34
same,survival,[10],9.5 (inactive)
same,parasite load remaining,[8],75.3% (inactive) and 65.4% (inactive)
same,viability,[8],74.4% and 110%
same,fold change,[4]; [21],0.978 (inactive) and 0.889 (inactive)
same,fold change,[4]; [22],0.677 and 1.53
same,cell count,[4]; [23],9090 and 9500
same,cell count,[4]; [24],9300 and 10700
same,z-score,[6]; [25],0.04 (inactive) and 0.144 (inactive)
same,z-score,[6]; [26],0.0806 and -0.391
same,z-score,[7],0.64 (inactive)
C[C@]12C=CC(=O)C=C1CC[C@@H]1C2=CC[C@]2(C)[C@@H](C(=O)CN3CCN(c4cc(N5CCCC5)nc(N5CCCC5)n4)CC3)CC[C@@H]12,period change,[1],0.075 h (inactive)
same,inhibition,[2],-5% (inactive)
same,fluorescence ratio (interference),[3],0.9 (inactive)
same,fold change,[4]; [21],0.983 (inactive) and 1.04 (inactive)
same,fold change,[4]; [22],0.64 and 0.868
same,cell count,[4]; [23],8450 and 5900
same,cell count,[4]; [24],8600 and 5690
same,outcome,[5],inactive
same,z-score,[7],1.27 (inactive)
CC1CNCCN1S(=O)(=O)c1cccc2cnccc12 (configuration not stated),period change,[1],0.05 hour (inactive) and -0.065 hour (inactive)
same,survival,[10],216 (active)
same,inhibition,[2],-1% (inactive)
same,fluorescence ratio (interference),[3],0.9 (inactive)
same,fold change,[4]; [21],1.06 (inactive) and 1.03 (inactive)
same,fold change,[4]; [22],1.18 and 0.538
same,cell count,[4]; [23],11400 and 1600
same,cell count,[4]; [24],10700 and 1550
same,outcome,[5],inactive
same,z-score,[7],-1.29 (inactive)
COc1ccc2cc(C(C)C(=O)O)ccc2c1 (configuration not stated),parasite load remaining,[8],40.8% (inactive)
same,viability,[8],47.4%
same,fold change,[4]; [21],0.873 (inactive) and 1.59 (inactive) and 0.829 (inactive)
same,fold change,[4]; [22],1.19 and 0.614 and 0.98
same,cell count,[4]; [23],8070 and 7920 and 7570
same,cell count,[4]; [24],9240 and 4980 and 9130
same,z-score,[6]; [25],-0.171 (inactive) and 0.614 (inactive)
same,z-score,[6]; [26],0.627 and 0.253
same,z-score,[7],0.575 (inactive)
